For 58 compounds, plasma membrane CFTR intensity and total CFTR intensity results are on record in PubChem BioAssay AID1224864 (Chung Lab, Department of Pediatrics, Emory University, 2016).

Screen size: about 2,000 compounds; about 20 (1%) were called active. The rule behind the calls is not given here. Shown is part of a subset that was picked to be rich in actives. Residues, ends and D or L forms follow the SMILES beside them. *: point of attachment. Boc = CC(C)(C)OC(=O)*

In this experiment the target is Cystic fibrosis transmembrane conductance regulator (Homo sapiens) (UniProt P13569). Put plainly: correctors of F508del-CFTR surface localization, primary screen, imaging, HeLa, high-content microscopy, immunofluorescence (AID 1224864).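 For plasma membrane CFTR intensity: mean immunofluorescence in a thin cell-margin band taken as plasma membrane.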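 Note: HeLa cells stably expressing F508del-CFTR stained with 3G11 antibody against NBD1.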 The conditions noted are these: PM immunofluorescence imaging, 24 h, at 10 µM, stronger effect = higher value, relative to vehicle wells set at 100; total CFTR intensity: measured here: total cellular F508del-CFTR signal.
Cystic fibrosis transmembrane conductance regulator (Homo sapiens), sequence (P13569 whole entry, looked up, stated change not applied): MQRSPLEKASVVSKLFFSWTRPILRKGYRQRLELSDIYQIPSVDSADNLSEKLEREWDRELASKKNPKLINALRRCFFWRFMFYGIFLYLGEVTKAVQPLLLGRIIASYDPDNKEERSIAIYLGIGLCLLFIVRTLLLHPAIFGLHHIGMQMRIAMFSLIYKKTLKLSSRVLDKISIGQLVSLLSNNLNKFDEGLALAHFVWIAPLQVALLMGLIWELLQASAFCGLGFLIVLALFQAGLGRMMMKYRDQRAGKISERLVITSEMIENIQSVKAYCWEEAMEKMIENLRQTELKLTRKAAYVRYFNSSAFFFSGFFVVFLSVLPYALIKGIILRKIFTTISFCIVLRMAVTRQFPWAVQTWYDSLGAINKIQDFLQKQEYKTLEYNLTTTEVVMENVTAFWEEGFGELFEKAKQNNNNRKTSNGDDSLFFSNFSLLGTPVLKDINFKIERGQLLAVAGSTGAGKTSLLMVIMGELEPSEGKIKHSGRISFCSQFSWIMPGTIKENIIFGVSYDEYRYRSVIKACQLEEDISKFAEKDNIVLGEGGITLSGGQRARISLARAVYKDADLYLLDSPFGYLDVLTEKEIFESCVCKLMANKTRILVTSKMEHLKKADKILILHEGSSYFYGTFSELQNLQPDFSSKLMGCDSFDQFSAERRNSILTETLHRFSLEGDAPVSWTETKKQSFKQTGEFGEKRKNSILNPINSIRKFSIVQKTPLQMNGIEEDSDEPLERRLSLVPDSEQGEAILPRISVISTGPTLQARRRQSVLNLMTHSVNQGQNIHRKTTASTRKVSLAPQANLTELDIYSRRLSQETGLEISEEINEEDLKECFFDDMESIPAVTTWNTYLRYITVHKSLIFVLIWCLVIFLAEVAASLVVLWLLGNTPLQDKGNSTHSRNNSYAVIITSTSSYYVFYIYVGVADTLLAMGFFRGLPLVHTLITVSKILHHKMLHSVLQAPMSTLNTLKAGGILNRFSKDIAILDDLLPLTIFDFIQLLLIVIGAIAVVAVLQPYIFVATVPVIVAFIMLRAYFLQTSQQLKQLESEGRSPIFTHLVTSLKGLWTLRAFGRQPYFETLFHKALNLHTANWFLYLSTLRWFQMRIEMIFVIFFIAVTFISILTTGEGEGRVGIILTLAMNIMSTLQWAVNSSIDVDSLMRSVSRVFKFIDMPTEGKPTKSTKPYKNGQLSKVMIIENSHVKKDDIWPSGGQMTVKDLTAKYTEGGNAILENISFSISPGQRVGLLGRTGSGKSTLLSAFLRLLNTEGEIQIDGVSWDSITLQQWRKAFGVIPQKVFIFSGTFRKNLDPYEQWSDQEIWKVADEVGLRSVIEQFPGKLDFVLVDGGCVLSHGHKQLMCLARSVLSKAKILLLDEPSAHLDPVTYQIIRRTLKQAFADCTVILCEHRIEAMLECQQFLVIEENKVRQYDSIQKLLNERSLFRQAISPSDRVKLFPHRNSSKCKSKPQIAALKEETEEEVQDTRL
For the compound `CC(=O)Nc1cc(O)cc(O)c1`, the plasma membrane CFTR intensity was 83% (inactive) and the total CFTR intensity stood at 93%.
Take `CC(=O)Nc1ccc(S(=O)(=O)c2ccc(N)cc2)cc1`: the plasma membrane CFTR intensity is 97% (inactive) and the total CFTR intensity was 95%.
Consider `C/C(=N\N=C1/NC(=O)C(CC(=O)Nc2ccc(Cl)cc2)S1)c1ccco1` (stereo unspecified), for which the plasma membrane CFTR intensity was 81% (inactive) and the total CFTR intensity is 80%.
For `COc1ccc(CC(=O)c2c(O)cc(O)cc2O)cc1OC` the same measures were 83% (inactive) and 82%.
For `COc1cc(-c2nnc(-c3cccs3)o2)cc(OC)c1OC`, the plasma membrane CFTR intensity is 96% (inactive) and the total CFTR intensity is 87%.
For `COc1ccc2c(c1)c(=O)oc1cc3occ(C(C)(C)C)c3cc12` the same measures were 92% (inactive) and 88%.
For the compound `COC(=O)CN1CC(=O)N(c2ccccc2)C1=S`, the plasma membrane CFTR intensity is 83% (inactive) and the total CFTR intensity stood at 81%.
As to `O[C@@H](CNC[C@H](O)c1ccccc1)c1ccccc1`, the plasma membrane CFTR intensity is 90% (inactive) and the total CFTR intensity worked out at 84%.
`CCN(CC)CCOC(=O)C(c1ccccc1)c1ccccc1`: the plasma membrane CFTR intensity is 86% (inactive) and the total CFTR intensity was 84%.
In the same order, the values of `Fc1ccccc1CNCCC(Cc1ccccc1)c1ccc2c(c1)OCO2` (stereo unspecified) are 171% (inactive) and 228%.
For `CCN(CC)CCNc1ccc(CO)c2sc3ccccc3c(=O)c12` the same measures were 207% (active) and 238%.
For `COC(=O)C1[C@H]2C(=O)N(Cc3cccs3)C[C@]23C=C[C@H]1O3` (stereo partly specified) the same measures were 92% (inactive) and 95%.
`Fc1ccc(NC(=S)Nc2ccccc2Cl)cc1`: the plasma membrane CFTR intensity was 92% (inactive) and the total CFTR intensity was 93%.
For `CC12CCCCN1CCCc1c2[nH]c2ccccc12` (stereo unspecified) the same measures were 104% (inactive) and 100%.
For `COc1ccc2c(c1OC)C(=O)NC(C)=C(C(=O)OC(C)(C)C)C2O` (stereo unspecified) the same measures were 87% (inactive) and 90%.
For `CC(=O)[C@H]1CC[C@H]2[C@@H]3CCC4=CC(=O)CC[C@]4(C)[C@H]3CC[C@]12C` the same measures were 81% (inactive) and 85%.
Take `COc1ccc(C2C(C(=O)c3ccco3)=C(O)C(=O)N2CC2CCCO2)cc1` (stereo unspecified): the plasma membrane CFTR intensity is 79% (inactive) and the total CFTR intensity is 83%.
For `COc1ccc2c(CC(=O)NCC3CCC(C(=O)O)CC3)cc(=O)oc2c1` (stereo unspecified) the same measures were 92% (inactive) and 94%.
Take `CCOC(=O)C1C(=O)CC(C)(O)C(C(=O)OCC)C1/C=C/c1ccccc1` (stereo unspecified): the plasma membrane CFTR intensity was 95% (inactive) and the total CFTR intensity was found to be 102%.
In the same order, the values of `CN1C(=O)C(O)(CC(=O)c2ccccc2O)c2cc(Br)ccc21` (stereo unspecified) are 159% (inactive) and 190%.
In the same order, the values of `COc1cc(C(=O)Nc2ccc(N(C)C)cc2)c([N+](=O)[O-])cc1OC` are 100% (inactive) and 106%.
In the same order, the values of `CC(C)CN1CCN(Cc2cccn2-c2ccccn2)CC1CCO` (stereo unspecified) are 88% (inactive) and 88%.
For the compound `COC(=O)c1ccc(NC(=O)c2ccccc2SC)cc1`, the plasma membrane CFTR intensity was 81% (inactive) and the total CFTR intensity stood at 79%.
With `C=CCNc1nc2c(c(=O)n(C)c(=O)n2C)n1CC(=C)C`, the plasma membrane CFTR intensity is 82% (inactive) and the total CFTR intensity worked out at 80%.
On to `Cc1ccc2c(c1)C(C)(C)[C@]1(C)NC(=O)CCN21`, for which the plasma membrane CFTR intensity is 94% (inactive) and the total CFTR intensity worked out at 97%.
For `CCC(CO)NCCNC(CC)CO` (stereo unspecified) the same measures were 86% (inactive) and 88%.
In the same order, the values of `NCc1ccccc1COc1ccccc1` are 81% (inactive) and 83%.
For `CCN1C(=O)C(CC(=O)Nc2ccc(F)cc2)N(Cc2ccc3c(c2)OCO3)C1=S` (stereo unspecified) the same measures were 81% (inactive) and 81%.
For `CCC(C(=O)Nc1ccc2c(c1)OCCO2)c1ccccc1` (stereo unspecified), the plasma membrane CFTR intensity is 78% (inactive) and the total CFTR intensity came out at 76%.
For `COc1cc(CNCc2ccc(OC)c(OC)c2OC)cc(OC)c1` the same measures were 85% (inactive) and 79%.
For `S=C(NCc1ccccc1)NCc1cccc(CNC(=S)NCc2ccccc2)c1` the same measures were 79% (inactive) and 81%.
Take `O=C(COc1ccccc1)N1CCN(c2ccccc2)CC1`: the plasma membrane CFTR intensity is 88% (inactive) and the total CFTR intensity was 85%.
In the same order, the values of `COc1ccc(/C=C\c2cc(OC)c(OC)cc2CC[N+](C)(C)C)cc1OC` are 81% (inactive) and 82%.
In the same order, the values of `CC(C)Cn1c(=S)[nH]c2cc(C(=O)O)ccc2c1=O` are 78% (inactive) and 81%.
For `CC12CCC(C(=O)NNc3ccccc3)(C(=O)C1=O)C2(C)C` (stereo unspecified) the same measures were 92% (inactive) and 88%.
For the compound `CCC(C(=O)OCCN(CC)CC)c1ccccc1` (stereo unspecified), the plasma membrane CFTR intensity was 95% (inactive) and the total CFTR intensity was determined as 100%.
For `Cc1ncc(CN2CCC(CO)(CCc3ccccc3)CC2)s1`, the plasma membrane CFTR intensity is 75% (inactive) and the total CFTR intensity came out at 75%.
In the same order, the values of `Cc1ccc(-c2nn(-c3cccc(F)c3)cc2CN2CCN(c3ccccn3)CC2)o1` are 69% (inactive) and 69%.
In the same order, the values of `CC1(C)Cc2ccccc2-c2n[nH]c(=S)n21` are 93% (inactive) and 97%.
In the same order, the values of `O=C(NNC(=O)c1cccs1)c1ccco1` are 93% (inactive) and 90%.
`COc1ccc(NC(=O)N2CCCCC2c2cccnc2)cc1` (stereo unspecified): the plasma membrane CFTR intensity was 84% (inactive) and the total CFTR intensity stood at 84%.
On to `COc1ccccc1Oc1c(C)oc2c(CN3CCN(CCO)CC3)c(O)ccc2c1=O`, for which the plasma membrane CFTR intensity was 90% (inactive) and the total CFTR intensity came out at 89%.
In the same order, the values of `O=C(NC(Nc1ccccn1)C(Cl)(Cl)Cl)c1ccccc1` (stereo unspecified) are 84% (inactive) and 85%.
For `CCOc1ccccc1OCCOc1ccc(F)cc1` the same measures were 86% (inactive) and 86%.
For `COC(=O)c1cc(-c2ccc(C)o2)nc2ccccc12` the same measures were 96% (inactive) and 99%.
With `O=C(O)C(O)c1ccccc1` (stereo unspecified), the plasma membrane CFTR intensity is 89% (inactive) and the total CFTR intensity amounted to 81%.
Regarding `O=C(CN1C(=O)c2ccccc2C1=O)Nc1cccc([N+](=O)[O-])c1`, the plasma membrane CFTR intensity is 90% (inactive) and the total CFTR intensity came to 91%.
For `CCNC(=O)c1sc2cc(C)ccc2c1Cl`, the plasma membrane CFTR intensity is 92% (inactive) and the total CFTR intensity was found to be 95%.
In the same order, the values of `O=C(/C=C/c1ccccc1)NCC1(c2ccccc2)CCOCC1` are 87% (inactive) and 84%.
For the compound `CCNC(=O)C(Cc1ccccc1)NC(=O)OCc1ccccc1` (stereo unspecified), the plasma membrane CFTR intensity is 81% (inactive) and the total CFTR intensity came to 80%.
In the same order, the values of `CC(C)(C)OC(=O)N1CCCC1C(=O)NC(Cc1ccccc1)C(=O)O` (stereo not drawn) (Boc-Pro-Phe-OH; configuration not given here) are 96% (inactive) and 102%.
In the same order, the values of `O=C(Oc1ccc2c3c(c(=O)oc2c1)CCCC3)c1ccco1` are 89% (inactive) and 85%.
In the same order, the values of `CC(C)C(CCN1C(=O)CCC1=O)C1CCOC(C)(C)C1` (stereo unspecified) are 87% (inactive) and 90%.
In the case of `CC[N+]1(C)CC2CCC(C)(C1)C2(C)C` (stereo unspecified), the plasma membrane CFTR intensity was 72% (inactive) and the total CFTR intensity worked out at 75%.
In the same order, the values of `COc1ccc(C2c3c(n[nH]c3C)CC(C)(O)C2C(C)=O)cc1OC` (stereo unspecified) are 87% (inactive) and 86%.
In the case of `CC(C)(C)C(=O)NC(=S)NNC(=O)c1ccncc1`, the plasma membrane CFTR intensity is 94% (inactive) and the total CFTR intensity is 90%.
In the same order, the values of `CC(=O)N=c1sc(S(N)(=O)=O)nn1C` are 125% (active) and 144%.
For `C[C@@H]1C[C@H](Nc2ccccc2)c2ccccc2N1C(=O)c1cccnc1` the same measures were 97% (inactive) and 103%.
